A selection: hits, their analogues and other compounds. The true share with any hit is near 2.3%.
HttQ103 aggreg = inhibitors of mutant huntingtin aggregate formation in PC12 cells; Potency, µM (highest dose often 46.1 µM), most hits filed as inhibitors; 220,000 tested, 1.1% active; PC12 HttQ103-GFP aggregates, Acumen cytometry, 40 h; further: nearly all actives have a fitted effect of over 60% in size
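Huntingtin Q103 exon 1–GFP aggregates in induced PC12 cells (100 nM tebufenozide) were quantified by cytometry from lysates, with compounds dosed in titration.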
HTT cytoprotect = protects HTT-Q103 PC12 cells, measured by ATP. Potency, µM (titrated, usually from 56.4 µM), actives largely listed as activators. 230,000 tested, 0.14% active. PC12 HTT-Q103 induced, cytoprotection, ATP luminescence, 40 h; further: nearly all actives have a fitted effect of over 45% in size
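Readout: ATPlite luminescence (ATP level). Model: stable PC12, inducible Htt exon1 Q103-GFP. Inducer: tebufenozide, 100 nM final. Compounds: dose series. No G418 in medium.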
VDR inh = vitamin D3 receptor (human) inhibition | 400,000 tested, 0.93% active | AID 504847 | Potency, µM, hits mostly inhibitors | VDR-SRC2-3 peptide fluorescence polarization, 2 h | P11473
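Measured by FP: displacement of SRC2-3 coactivator peptide from VDR by library compounds, following a two-hour ambient incubation.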
JMJD2E inh = inhibitors of human JMJD2E histone demethylase; B2RXH2; JMJD2E catalytic domain, FDH-coupled NADH fluorescence (FDH is formaldehyde dehydrogenase); Potency, µM (top dose mostly 57.1 µM), usual class: inhibitors; 230,000 tested, 1.6% active; active means well fitted inhibition curve with a large enough effect, not every such curve was filed as active; inconclusive means small, poorly fitted or top-dose-only effect, or another doubt; inactive means no such curve, though single readings can be large or run the other way; further: nearly all actives have a fitted effect of over 50% in size
RGS12 GoLoco inh = RGS12 GoLoco-Gai1 interaction inhibition. P63096. Gai1:RGS12 GoLoco peptide FP, rhodamine, 10 min. Potency, µM (titrated, usually from 61.6 µM), usual class: inhibitors. 230,000 tested, 0.44% active. AID 880; active means well fitted inhibition curve with a large enough effect, not every such curve was filed as active; inactive means no such curve, though single readings can be large or run the other way; further: nearly all actives have a fitted effect of over 30% in size
Target sequence (P63096 whole entry, looked up): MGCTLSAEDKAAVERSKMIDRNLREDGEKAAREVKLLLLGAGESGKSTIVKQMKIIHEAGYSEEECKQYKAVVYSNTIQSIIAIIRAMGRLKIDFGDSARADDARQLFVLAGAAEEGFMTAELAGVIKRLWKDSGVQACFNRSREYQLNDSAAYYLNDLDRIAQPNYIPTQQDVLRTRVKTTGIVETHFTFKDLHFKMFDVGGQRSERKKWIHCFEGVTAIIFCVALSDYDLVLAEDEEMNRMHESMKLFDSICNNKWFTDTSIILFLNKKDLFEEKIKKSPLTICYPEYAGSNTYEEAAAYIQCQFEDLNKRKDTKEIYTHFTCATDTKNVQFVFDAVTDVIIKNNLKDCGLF
FBPA coupling cs = coupling enzyme interference in Giardia aldolase counter-screen; coupling enzyme system counterscreen, AmpLite Red fluorescence; activity change, negative = inhibition, % at 58.2 µM, hits read low; 290,000 tested, 0.67% active; AID 2472; in the data active means activity change below about -30%
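Fluorescence at 525 nm excitation and 598 nm emission measured inhibition of the coupled detection system without aldolase. Compounds (at 57.5 uM final) were preincubated 10 min at room temperature with coupling enzyme reagent before a 20 min substrate/AmpLite Red step.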
Each line names hits and unclear results; the compound was inactive in the other large screens; ! = not active in a repeat. Unless noted, the call rests on the fitted dose curve; in most records, active means well fitted curve in the direction sought with a large enough effect; inconclusive means small, poorly fitted or top-dose-only effect, or another doubt; inactive means no such curve, though single readings can be large; an effect the other way counts as inactive or inconclusive.

Cc1ncc(C[n+]2csc(CCOC(=O)CC34CC5CC(CC(C5)C3)C4)c2C)c(N)n1	none
Fc1ccc(Cn2cnc3ccccc32)cc1	none
CC[C@@]12C(=O)N(c3cccc(F)c3)C(=O)N1[C@H](c1ccc(Cl)cc1)[C@@H]1C(=O)N(C3CCCCC3)C(=O)[C@@H]12	none (no result: HttQ103 aggreg, HTT cytoprotect, JMJD2E inh, RGS12 GoLoco inh, FBPA coupling cs)
COc1ccc(N2CC(NC(=O)c3ccc(S(=O)(=O)N4CCOCC4)cc3)CC2=O)cc1 (stereo unspecified)	none (no result: HttQ103 aggreg, HTT cytoprotect, JMJD2E inh, RGS12 GoLoco inh, FBPA coupling cs)
CCn1ccc2c(OCC(=O)Nc3ccc(C(C)=O)cc3)cccc2c1=O	none (no result: HttQ103 aggreg, HTT cytoprotect, JMJD2E inh, RGS12 GoLoco inh, FBPA coupling cs)
COC(=O)[C@@H]1C[C@@]2(O)[C@H](O)[C@H](O)[C@H](O)C[C@H]2N1Cc1ccc(-c2ccccc2)cc1	JMJD2E inh 8.9µM!
COc1ccc(-n2c(C)cc(C(=O)CN3CCCCC3)c2C)cc1	none
Cc1ccc2c(c1)C(=O)C(=O)N2CC1COc2ccccc2O1 (stereo unspecified)	VDR inh 71µM (no result: HttQ103 aggreg, HTT cytoprotect, JMJD2E inh, RGS12 GoLoco inh)
O=C(Nc1ccc(C(=O)N2CCCC2)cc1)c1ccc(F)cc1Cl	none (no result: HttQ103 aggreg, HTT cytoprotect, JMJD2E inh, RGS12 GoLoco inh)
Cn1c(Oc2ccc(F)cc2)c(C=O)c2ccccc21	none
COc1cc(/C=C2/C(=O)NN(c3ccc(F)cc3)C2=O)cc(Cl)c1O	VDR inh inconclusive (no result: HttQ103 aggreg, HTT cytoprotect, JMJD2E inh, RGS12 GoLoco inh)
CC1(OC(=O)c2ccc(Cl)nc2)C(=O)C=C2C=C(c3ccc(C#N)cc3)OC=C2C1=O (stereo unspecified)	VDR inh 89.1µM! (no result: HttQ103 aggreg)
CCCCC(=O)NC(c1ccccc1Cl)c1ccc2cccnc2c1O (stereo unspecified)	none (no result: HttQ103 aggreg, HTT cytoprotect, JMJD2E inh, RGS12 GoLoco inh)
O=c1c2ccccc2nc2n1C(CSCc1ccc(Cl)cc1)CS2 (stereo unspecified)	HttQ103 aggreg 11µM
CC1=C/C(=N\OS(=O)(=O)c2ccccc2)C(C(C)C)=CC1=O	VDR inh inconclusive, JMJD2E inh 4µM, FBPA coupling cs -70
Oc1ccc(/C=N/Nc2nc(-c3cccnc3)nc3ccccc23)c(O)c1	JMJD2E inh 22.4µM
N#C/C(=C\c1ccc(O)c(O)c1)C(=O)OCCc1cccs1	VDR inh inconclusive, JMJD2E inh 22µM (no result: HttQ103 aggreg)
Cc1ccc(NC(=O)Nc2ccnc(-c3cccnc3)n2)cc1	HttQ103 aggreg inconclusive, HTT cytoprotect 3.55µM
COc1ccc2c(c1)c1nnc(SCCN3CCOCC3)nc1n2C	none (no result: HttQ103 aggreg, HTT cytoprotect, JMJD2E inh, RGS12 GoLoco inh, FBPA coupling cs)
N#C/C(=C\c1ccc(N2CCOCC2)o1)C(=O)NCCc1ccccc1	JMJD2E inh 40µM
CN1C[C@H](C(=O)N[C@]2(C)O[C@@]3(O)[C@H]4CCCN4C(=O)[C@@H](Cc4ccccc4)N3C2=O)C[C@H]2c3cccc4[nH]cc(c34)C[C@@H]21	none (no result: HttQ103 aggreg, VDR inh, JMJD2E inh, RGS12 GoLoco inh, FBPA coupling cs)
CCOc1cc(/C=N/O)ccc1OCc1ccc(F)cc1	VDR inh 50µM
COc1ccccc1Cn1c(CNS(=O)(=O)c2c(C)cc(C)cc2C)nc2cccnc21	none (no result: HttQ103 aggreg, HTT cytoprotect, JMJD2E inh, RGS12 GoLoco inh, FBPA coupling cs)
CN(C)CC(=O)c1c(N)n(Cc2ccccc2)c(=O)n(C)c1=O	none
CCOc1ccccc1N1CSC2=C(C#N)C(c3c(OC)ccc4ccccc34)CC(=O)N2C1 (stereo unspecified)	VDR inh inconclusive, JMJD2E inh 7.9µM, FBPA coupling cs -49
CCCCNC1C(CC)C(CCC)C(C#N)(C#N)C1(C#N)C#N (stereo unspecified)	HttQ103 aggreg inconclusive, VDR inh 45µM
O=c1c2ccccc2c2ccccc2c(=O)n1-c1cc2c3ccccc3ccc2c2ccccc12	none (no result: HttQ103 aggreg, VDR inh, JMJD2E inh, FBPA coupling cs)
CCCOc1nc2c(c(=O)n(C)c(=O)n2C)n1Cc1cccc2ccccc12	HttQ103 aggreg 12.6µM
COCCNC(=O)/C(C#N)=C/c1cccc(/C=C(\C#N)C(=O)NCCOC)c1	VDR inh 35µM (no result: HTT cytoprotect)
COc1cc(OC)c(NC(=O)Nc2nnc(N(C)C3CCCCC3)s2)cc1Cl	none (no result: HttQ103 aggreg, HTT cytoprotect, JMJD2E inh, RGS12 GoLoco inh, FBPA coupling cs)
O=S(=O)(NCc1ccncc1)c1ccc(Br)s1	HttQ103 aggreg 2.5µM
O=S(=O)(Nc1ccc(Cl)cc1)c1ccc(N2CCOCC2)c(NC(=S)NC2CC2)c1	VDR inh 79.4µM
COC(=O)[C@@H]1C[C@@]2(O)[C@@H](O)[C@@H](O)[C@@H](O)C[C@H]2N1Cc1ccc(-c2ccccc2)cc1	none
CCC(=NNC(=O)c1ccc2c(c1)nc(C)n2CC)c1cc(F)ccc1O	none (no result: HttQ103 aggreg, HTT cytoprotect, JMJD2E inh, RGS12 GoLoco inh, FBPA coupling cs)
Cc1ccc2c(c1)C(=O)C(=O)N2Cc1ccccc1	VDR inh 79µM (no result: HttQ103 aggreg, HTT cytoprotect, JMJD2E inh, RGS12 GoLoco inh, FBPA coupling cs)
Cc1ccc(S(=O)(=O)ON2C(=O)c3ccccc3C2=O)c(C)c1	VDR inh 18µM, JMJD2E inh inconclusive (no result: RGS12 GoLoco inh)
CCOC(=O)c1c(NC(=O)c2ccccc2Br)sc2c1CCc1ccccc1-2	VDR inh 79µM, JMJD2E inh inconclusive
CCn1c(SCC(=O)OC2CCCCC2)nc2ccccc2c1=O	HttQ103 aggreg 0.63µM
CCn1c(C)nc2cc(S(N)(=O)=O)ccc21	VDR inh inconclusive
CCNc1nc(NC(C)C)nc(N(C#N)CCOc2ccc(Cl)cc2Cl)n1	HttQ103 aggreg 35µM, JMJD2E inh inconclusive
